The values below come from PubChem BioAssay (NCATS).

Records with an inconclusive call do not appear. Unmarked numbers belong to inactive results. Active and inactive are the calls of the source. Calls come from the whole dose curve; as a rule, active = well fitted inhibition curve with a large enough effect; inconclusive = small, poorly fitted or top-dose-only effect; inactive = flat fitted curve, though single readings scatter.

The subject of one assay is Zika virus NS2B-NS3 protease. Kind of assay: Primary screen GU AMC qHTS for Zika virus inhibitors (AID 1347154).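 Note: 0% = no-inhibitor control and -100% = no-enzyme control; nearly all actives have a fitted effect of over 70% in size.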 The following applies: Zika NS2B-NS3 unlinked protease, AMC fluorogenic substrate; series mostly up to 54.1 µM; activity change, negative = inhibition: at the top concentration. In short, it runs like this: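 Fluorogenic AMC-substrate cleavage by noncovalent NS2B-NS3 protease complex (25 nM, pH 8.0 Tris buffer with Tween 20) followed for 15 minutes at room temperature (~20% conversion). Percent inhibition from ex340/em450 signal change, fitted by 4-parameter Hill equation.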
(qHTS replaces the single test concentration by a dilution series.)
Turning to `CCCCNc1ccc(C(=O)OCCN(C)C)cc1`, the “activity change, negative = inhibition” value was 1.86%.
For the molecule `CNCCCN1c2ccccc2CCc2ccccc21`, the result was inactive.
On the same count and under the same terms, the value for `Brc1c(NC2=NCCN2)ccc2nccnc12` was “inactive”.
`Cc1nnc(SCC2=C(C(=O)O)N3C(=O)[C@@H](NC(=O)Cn4cnnn4)[C@H]3SC2)s1`: the “activity change, negative = inhibition” value was -0.697%.
For `CCN(CC)CCCN(c1ccccc1)C1Cc2ccccc2C1`, the “activity change, negative = inhibition” value was 4.47%.
As for `N[C@@H](COP(=O)(O)O)C(=O)O`, the molecule was called inactive.
Regarding `Fc1ccc(C(c2ccc(F)cc2)N2CCN(C/C=C/c3ccccc3)CC2)cc1`, the molecule was called inactive.
In the case of `NC(N)=N/N=C/c1c(Cl)cccc1Cl`, the “activity change, negative = inhibition” value is 5.62%.
Still for that read-out and setting: in the case of `CCc1cccc(N(C)C(N)=Nc2cccc3ccccc23)c1` it was -1.63%.
With `CN(C)[C@@H]1C(=O)C(C(N)=O)=C(O)[C@@]2(O)C(=O)C3=C(O)c4c(O)ccc(Cl)c4[C@@H](O)[C@H]3C[C@@H]12`, the “activity change, negative = inhibition” value is -14.1%.
The same measure, in the same setting: in the case of `CCc1c(C)[nH]c2c1C(=O)C(CN1CCOCC1)CC2` (stereo not drawn) it was 1.26%; in that of `CC(C(=O)O)c1ccc(CC2CCCC2=O)cc1` (stereo not drawn), -3.4%; in that of `CCn1cc(C(=O)O)c(=O)c2cc3c(cc21)OCO3`, -1.76% [at 25.8 µM].
The same measure, in the same setting: in the case of `CCO/C([O-])=N/c1c[n+](N2CCOCC2)no1` it was -1.28%.
For `CCN(CC)CCOCCOC(=O)C1(c2ccccc2)CCCC1`, the outcome was inactive.
Turning to `CCCC(C(=O)OCCN(CC)CC)(c1ccccc1)c1ccccc1`, the “activity change, negative = inhibition” value is -15%.
Still for that read-out and setting: in the case of `NS(=O)(=O)c1cc2c(cc1Cl)NC(C1CC3C=CC1C3)NS2(=O)=O` (stereo not drawn) it was -2.92%.
`COc1ccc([C@@H]2Sc3ccccc3N(CCN(C)C)C(=O)[C@@H]2OC(C)=O)cc1`: the molecule was classed as inactive.
On to `C[N+](C)(C)CCOC(=O)CCC(=O)OCC[N+](C)(C)C`, for which the “activity change, negative = inhibition” value was -0.759%.
As for `CN1CCN(C2=Nc3ccccc3Oc3ccc(Cl)cc32)CC1`, the “activity change, negative = inhibition” value is -4.97%.
Still for that read-out and setting: the value for `NC(=O)c1cn(Cc2c(F)cccc2F)nn1` was -1.38%; that for `CCCN(CCC)CCc1cccc2c1CC(=O)N2` was -7.36%; that for `CCN(CC)CCNC(=O)c1ccc(NC(C)=O)cc1` was -0.243%.
Regarding `CN(C)C/C=C(/c1ccc(Br)cc1)c1cccnc1`, the “activity change, negative = inhibition” value is 1.99%.
For `CCCCNc1c(C(=O)OCC)c(C)nc2c1cnn2CC`, the outcome was inactive.
As to `COc1ccc(CN(CCN(C)C)c2ccccn2)cc1`, the call was inactive.
For `C#CCN(C)CCCOc1ccc(Cl)cc1Cl`, the “activity change, negative = inhibition” value is -17.3%.
As to `CCCN1C[C@H](CSC)C[C@@H]2c3cccc4[nH]cc(c34)C[C@H]21`, the “activity change, negative = inhibition” value is -0.694%.
As to `CC(C)COCC(CN(Cc1ccccc1)c1ccccc1)N1CCCC1` (stereo not drawn), the molecule was classed as inactive.
Consider `O=C(O)CN(CCOCCOCCN(CC(=O)O)CC(=O)O)CC(=O)O`, for which the activity change, negative = inhibition was -0.967% [at 0.59 µM].
On to `Cc1ccc(=O)n(-c2ccccc2)c1`, for which the molecule was called inactive.
With `NC1=NCC2c3ccccc3Cc3ccccc3N12` (stereo not drawn), the “activity change, negative = inhibition” value was -6.17%.
Take `O=C(CCNNC(=O)c1ccncc1)NCc1ccccc1`: the “activity change, negative = inhibition” value was 0.728%.
With `C[N+](C)(C)CCCCCCCCCC[N+](C)(C)C`, the “activity change, negative = inhibition” value was 1.41%.
Still for that read-out and setting: the value for `O=C(O)CP(=O)(O)O` was -3.08%.
For `Cc1scc2c1N(C(=O)CN1CCN(C)CC1)c1ccccc1NC2=O`, the molecule was classed as inactive.

The target of the next assay is Lysine-specific demethylase 5B (Homo sapiens) (UniProt Q9UGL1). The assay is described as follows: Optimization screen for KDM5B Histone Demethylases FDH coupled qHTS against the LOPAC library (AID 1347166). Note: 0% is about no effect. The following applies: KDM5B demethylation, FDH-coupled NADH fluorescence (FDH is formaldehyde dehydrogenase); series mostly up to 57.5 µM; activity, negative = inhibition: at the top concentration. The gist of the method: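 KDM5BDeltaAP (200nM final) in 50mM HEPES pH 7.5, 0.01% Tween-20 was preincubated with compound for 10 min at room temperature. A substrate mix of 12.5uM H3K4Me3, 25uM a-ketoglutarate, ascorbate, Fe2+, NAD+ and formaldehyde dehydrogenase was then added. NADH fluorescence (340/450 nm) was read initially and after 30 min.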
Sequence of Lysine-specific demethylase 5B (Homo sapiens) (Q9UGL1 whole entry, looked up): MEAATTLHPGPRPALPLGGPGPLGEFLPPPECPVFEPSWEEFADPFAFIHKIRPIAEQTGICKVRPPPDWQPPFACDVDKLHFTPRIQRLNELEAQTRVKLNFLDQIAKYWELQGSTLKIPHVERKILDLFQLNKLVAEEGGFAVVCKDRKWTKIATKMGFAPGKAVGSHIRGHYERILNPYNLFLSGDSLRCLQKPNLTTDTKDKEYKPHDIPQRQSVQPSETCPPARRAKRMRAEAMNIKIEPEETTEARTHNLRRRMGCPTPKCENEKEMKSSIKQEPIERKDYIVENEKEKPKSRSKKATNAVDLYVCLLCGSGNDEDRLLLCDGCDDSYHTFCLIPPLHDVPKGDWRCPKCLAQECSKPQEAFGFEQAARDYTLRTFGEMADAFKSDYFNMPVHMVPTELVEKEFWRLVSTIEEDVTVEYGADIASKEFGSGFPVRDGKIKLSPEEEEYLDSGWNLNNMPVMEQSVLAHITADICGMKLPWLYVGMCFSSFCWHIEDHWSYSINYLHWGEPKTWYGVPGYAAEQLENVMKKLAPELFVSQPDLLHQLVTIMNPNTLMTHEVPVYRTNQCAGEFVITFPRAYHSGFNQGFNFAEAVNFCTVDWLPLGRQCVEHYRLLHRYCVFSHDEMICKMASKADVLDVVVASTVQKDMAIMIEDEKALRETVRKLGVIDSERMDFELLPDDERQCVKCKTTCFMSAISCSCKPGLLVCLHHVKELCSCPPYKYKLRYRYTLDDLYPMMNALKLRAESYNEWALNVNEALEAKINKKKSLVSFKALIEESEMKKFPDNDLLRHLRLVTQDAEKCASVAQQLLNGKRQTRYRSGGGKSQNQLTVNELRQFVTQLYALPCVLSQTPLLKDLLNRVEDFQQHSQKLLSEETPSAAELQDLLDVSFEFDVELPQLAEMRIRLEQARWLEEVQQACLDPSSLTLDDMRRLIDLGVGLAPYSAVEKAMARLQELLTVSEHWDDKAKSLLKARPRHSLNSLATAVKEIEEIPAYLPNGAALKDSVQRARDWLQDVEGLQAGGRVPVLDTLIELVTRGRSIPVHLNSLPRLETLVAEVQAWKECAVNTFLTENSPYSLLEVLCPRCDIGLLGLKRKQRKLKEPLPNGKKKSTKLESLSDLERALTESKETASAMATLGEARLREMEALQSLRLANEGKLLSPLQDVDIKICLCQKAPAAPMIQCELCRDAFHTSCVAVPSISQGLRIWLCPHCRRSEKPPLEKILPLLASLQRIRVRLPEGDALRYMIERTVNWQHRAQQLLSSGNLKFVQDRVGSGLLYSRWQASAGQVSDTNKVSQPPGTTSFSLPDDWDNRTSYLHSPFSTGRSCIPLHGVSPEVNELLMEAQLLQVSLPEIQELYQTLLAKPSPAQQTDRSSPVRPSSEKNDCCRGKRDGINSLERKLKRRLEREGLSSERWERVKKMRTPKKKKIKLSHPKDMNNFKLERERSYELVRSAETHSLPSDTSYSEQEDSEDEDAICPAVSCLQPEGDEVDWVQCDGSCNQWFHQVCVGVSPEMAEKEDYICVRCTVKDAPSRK
For the molecule `CCN(CC)CCCN(c1ccccc1)C1Cc2ccccc2C1`, the “activity, negative = inhibition” value was -3.28%.
Still for that read-out and setting: in the case of `N[C@@H](COP(=O)(O)O)C(=O)O` it was 1.82%.
On the same count and under the same terms, the value for `Fc1ccc(C(c2ccc(F)cc2)N2CCN(C/C=C/c3ccccc3)CC2)cc1` was -20%.
For `NC(N)=N/N=C/c1c(Cl)cccc1Cl`, the “activity, negative = inhibition” value is -5.02%.
The same measure, in the same setting: in the case of `CCc1cccc(N(C)C(N)=Nc2cccc3ccccc23)c1` it was -5.88%.
As for `CCO/C([O-])=N/c1c[n+](N2CCOCC2)no1`, the “activity, negative = inhibition” value is 4.04%.
In the case of `C[N+](C)(C)CCOC(=O)CCC(=O)OCC[N+](C)(C)C`, the “activity, negative = inhibition” value is 12.7%.
`CCCN(CCC)CCc1cccc2c1CC(=O)N2`: the “activity, negative = inhibition” value is -4.9%.
Take `CN(C)C/C=C(/c1ccc(Br)cc1)c1cccnc1`: the “activity, negative = inhibition” value was 2.36%.
The same measure, in the same setting: the value for `C#CCN(C)CCCOc1ccc(Cl)cc1Cl` was -4.69%.
Still for that read-out and setting: the value for `CCCN1C[C@H](CSC)C[C@@H]2c3cccc4[nH]cc(c34)C[C@H]21` was -8.27%; that for `NC1=NCC2c3ccccc3Cc3ccccc3N12` (stereo not drawn) was -2.39%.
